Here are results for 39 targets from the supplement of paper PMC10849652.

The full data set covers some 8,800 targets. This sample favours those with a hit. About 0.5% of all pairs of compound and target were hits. A number with no mark means an inactive call.

Chain of UniProt O95352 (O95352 whole entry, looked up): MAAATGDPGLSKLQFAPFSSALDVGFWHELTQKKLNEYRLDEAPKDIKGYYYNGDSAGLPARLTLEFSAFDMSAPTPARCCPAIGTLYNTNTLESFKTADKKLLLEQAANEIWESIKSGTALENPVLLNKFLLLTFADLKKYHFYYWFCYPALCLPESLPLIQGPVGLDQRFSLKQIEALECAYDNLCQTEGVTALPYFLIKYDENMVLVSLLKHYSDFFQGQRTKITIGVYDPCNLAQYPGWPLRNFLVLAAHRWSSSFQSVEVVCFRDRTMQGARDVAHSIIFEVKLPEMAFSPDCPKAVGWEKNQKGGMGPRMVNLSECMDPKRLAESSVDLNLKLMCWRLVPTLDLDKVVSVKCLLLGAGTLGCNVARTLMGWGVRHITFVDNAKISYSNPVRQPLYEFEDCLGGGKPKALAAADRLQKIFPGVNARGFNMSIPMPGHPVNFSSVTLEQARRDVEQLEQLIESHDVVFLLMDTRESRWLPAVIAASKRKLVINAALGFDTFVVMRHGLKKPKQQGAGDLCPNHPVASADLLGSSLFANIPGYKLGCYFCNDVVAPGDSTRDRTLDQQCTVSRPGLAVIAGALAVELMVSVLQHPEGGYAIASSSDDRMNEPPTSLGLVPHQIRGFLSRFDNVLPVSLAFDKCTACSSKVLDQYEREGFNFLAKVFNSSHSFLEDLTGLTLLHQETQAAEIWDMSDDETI
Chain of UniProt Q86WA6 (Q86WA6 whole entry, looked up): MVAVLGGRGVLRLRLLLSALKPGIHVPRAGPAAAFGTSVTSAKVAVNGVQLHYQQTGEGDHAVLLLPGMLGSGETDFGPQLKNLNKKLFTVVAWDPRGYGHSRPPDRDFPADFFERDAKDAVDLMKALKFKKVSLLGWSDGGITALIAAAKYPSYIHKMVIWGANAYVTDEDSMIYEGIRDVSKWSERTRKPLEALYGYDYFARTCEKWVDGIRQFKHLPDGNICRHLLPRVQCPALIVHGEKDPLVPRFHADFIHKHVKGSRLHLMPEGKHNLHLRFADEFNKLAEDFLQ
Chain of UniProt O95260 (O95260 whole entry, looked up): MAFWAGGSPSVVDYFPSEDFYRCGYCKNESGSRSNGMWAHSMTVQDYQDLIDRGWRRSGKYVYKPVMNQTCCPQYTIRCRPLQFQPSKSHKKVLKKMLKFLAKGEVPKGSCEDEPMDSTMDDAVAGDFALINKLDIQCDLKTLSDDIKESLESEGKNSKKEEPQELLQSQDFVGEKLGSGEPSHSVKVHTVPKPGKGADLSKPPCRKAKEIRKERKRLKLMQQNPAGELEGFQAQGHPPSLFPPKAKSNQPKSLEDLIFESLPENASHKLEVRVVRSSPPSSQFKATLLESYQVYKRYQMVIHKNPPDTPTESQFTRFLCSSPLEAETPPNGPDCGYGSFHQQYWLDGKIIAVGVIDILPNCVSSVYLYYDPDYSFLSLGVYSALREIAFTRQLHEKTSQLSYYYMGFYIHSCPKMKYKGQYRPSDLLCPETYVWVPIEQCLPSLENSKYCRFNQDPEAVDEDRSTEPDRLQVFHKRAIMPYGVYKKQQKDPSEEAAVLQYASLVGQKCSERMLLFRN
Chain of UniProt Q5BKX5 (Q5BKX5 whole entry, looked up): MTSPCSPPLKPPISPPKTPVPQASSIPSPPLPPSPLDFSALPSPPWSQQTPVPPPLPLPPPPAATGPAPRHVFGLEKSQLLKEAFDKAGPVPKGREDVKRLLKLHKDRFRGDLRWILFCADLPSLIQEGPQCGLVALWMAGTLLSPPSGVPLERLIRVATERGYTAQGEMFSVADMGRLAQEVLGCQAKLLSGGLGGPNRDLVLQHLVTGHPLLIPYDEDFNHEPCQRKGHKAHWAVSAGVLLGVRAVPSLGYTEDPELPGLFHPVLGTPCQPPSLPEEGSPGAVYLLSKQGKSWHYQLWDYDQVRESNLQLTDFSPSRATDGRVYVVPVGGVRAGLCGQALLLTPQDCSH
Chain of UniProt O75081 (O75081 whole entry, looked up): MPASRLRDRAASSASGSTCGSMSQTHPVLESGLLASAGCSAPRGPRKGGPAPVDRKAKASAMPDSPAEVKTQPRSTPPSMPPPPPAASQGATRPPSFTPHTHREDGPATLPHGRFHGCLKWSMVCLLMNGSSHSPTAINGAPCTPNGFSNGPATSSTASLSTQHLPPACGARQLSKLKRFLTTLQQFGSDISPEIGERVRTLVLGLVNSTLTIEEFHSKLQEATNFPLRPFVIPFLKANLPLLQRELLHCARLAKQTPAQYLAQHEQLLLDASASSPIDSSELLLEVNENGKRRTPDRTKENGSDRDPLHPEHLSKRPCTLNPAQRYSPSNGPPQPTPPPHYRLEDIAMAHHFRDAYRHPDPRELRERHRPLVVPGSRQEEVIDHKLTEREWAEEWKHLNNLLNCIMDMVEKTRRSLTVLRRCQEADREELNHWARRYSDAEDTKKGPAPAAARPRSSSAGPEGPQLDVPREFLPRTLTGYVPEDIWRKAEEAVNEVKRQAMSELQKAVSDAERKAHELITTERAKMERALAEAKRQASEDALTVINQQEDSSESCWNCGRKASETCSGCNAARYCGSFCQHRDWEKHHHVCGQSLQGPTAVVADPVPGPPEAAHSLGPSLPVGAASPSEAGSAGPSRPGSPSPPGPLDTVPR
Chain of UniProt P42574 (P42574 whole entry, looked up): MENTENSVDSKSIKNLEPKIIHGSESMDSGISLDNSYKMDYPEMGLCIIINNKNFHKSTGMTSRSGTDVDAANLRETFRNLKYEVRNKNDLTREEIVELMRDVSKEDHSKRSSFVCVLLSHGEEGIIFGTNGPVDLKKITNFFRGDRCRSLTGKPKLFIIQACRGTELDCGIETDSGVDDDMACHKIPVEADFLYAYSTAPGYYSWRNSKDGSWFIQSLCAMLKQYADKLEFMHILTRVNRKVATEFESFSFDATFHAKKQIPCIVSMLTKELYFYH
Chain of UniProt P20248 (P20248 whole entry, looked up): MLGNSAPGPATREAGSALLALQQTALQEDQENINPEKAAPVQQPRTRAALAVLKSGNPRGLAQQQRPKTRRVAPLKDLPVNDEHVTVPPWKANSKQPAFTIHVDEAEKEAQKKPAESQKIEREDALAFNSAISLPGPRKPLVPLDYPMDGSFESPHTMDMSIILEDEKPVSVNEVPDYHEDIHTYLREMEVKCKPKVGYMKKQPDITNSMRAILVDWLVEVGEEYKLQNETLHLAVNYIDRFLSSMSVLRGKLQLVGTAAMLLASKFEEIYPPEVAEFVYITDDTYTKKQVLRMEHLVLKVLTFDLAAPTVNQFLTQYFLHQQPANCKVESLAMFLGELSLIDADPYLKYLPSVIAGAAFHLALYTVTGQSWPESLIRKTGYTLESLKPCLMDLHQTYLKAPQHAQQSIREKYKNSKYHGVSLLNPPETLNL
Chain of UniProt Q9Y2V0 (Q9Y2V0 whole entry, looked up): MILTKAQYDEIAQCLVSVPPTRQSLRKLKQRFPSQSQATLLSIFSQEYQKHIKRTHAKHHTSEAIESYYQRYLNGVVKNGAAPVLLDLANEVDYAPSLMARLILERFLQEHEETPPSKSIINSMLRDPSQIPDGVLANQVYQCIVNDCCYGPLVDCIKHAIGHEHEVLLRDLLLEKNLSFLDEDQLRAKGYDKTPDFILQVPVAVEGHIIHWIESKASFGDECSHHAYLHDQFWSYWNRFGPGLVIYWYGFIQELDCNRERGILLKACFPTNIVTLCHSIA
Chain of UniProt Q99700 (Q99700 whole entry, looked up): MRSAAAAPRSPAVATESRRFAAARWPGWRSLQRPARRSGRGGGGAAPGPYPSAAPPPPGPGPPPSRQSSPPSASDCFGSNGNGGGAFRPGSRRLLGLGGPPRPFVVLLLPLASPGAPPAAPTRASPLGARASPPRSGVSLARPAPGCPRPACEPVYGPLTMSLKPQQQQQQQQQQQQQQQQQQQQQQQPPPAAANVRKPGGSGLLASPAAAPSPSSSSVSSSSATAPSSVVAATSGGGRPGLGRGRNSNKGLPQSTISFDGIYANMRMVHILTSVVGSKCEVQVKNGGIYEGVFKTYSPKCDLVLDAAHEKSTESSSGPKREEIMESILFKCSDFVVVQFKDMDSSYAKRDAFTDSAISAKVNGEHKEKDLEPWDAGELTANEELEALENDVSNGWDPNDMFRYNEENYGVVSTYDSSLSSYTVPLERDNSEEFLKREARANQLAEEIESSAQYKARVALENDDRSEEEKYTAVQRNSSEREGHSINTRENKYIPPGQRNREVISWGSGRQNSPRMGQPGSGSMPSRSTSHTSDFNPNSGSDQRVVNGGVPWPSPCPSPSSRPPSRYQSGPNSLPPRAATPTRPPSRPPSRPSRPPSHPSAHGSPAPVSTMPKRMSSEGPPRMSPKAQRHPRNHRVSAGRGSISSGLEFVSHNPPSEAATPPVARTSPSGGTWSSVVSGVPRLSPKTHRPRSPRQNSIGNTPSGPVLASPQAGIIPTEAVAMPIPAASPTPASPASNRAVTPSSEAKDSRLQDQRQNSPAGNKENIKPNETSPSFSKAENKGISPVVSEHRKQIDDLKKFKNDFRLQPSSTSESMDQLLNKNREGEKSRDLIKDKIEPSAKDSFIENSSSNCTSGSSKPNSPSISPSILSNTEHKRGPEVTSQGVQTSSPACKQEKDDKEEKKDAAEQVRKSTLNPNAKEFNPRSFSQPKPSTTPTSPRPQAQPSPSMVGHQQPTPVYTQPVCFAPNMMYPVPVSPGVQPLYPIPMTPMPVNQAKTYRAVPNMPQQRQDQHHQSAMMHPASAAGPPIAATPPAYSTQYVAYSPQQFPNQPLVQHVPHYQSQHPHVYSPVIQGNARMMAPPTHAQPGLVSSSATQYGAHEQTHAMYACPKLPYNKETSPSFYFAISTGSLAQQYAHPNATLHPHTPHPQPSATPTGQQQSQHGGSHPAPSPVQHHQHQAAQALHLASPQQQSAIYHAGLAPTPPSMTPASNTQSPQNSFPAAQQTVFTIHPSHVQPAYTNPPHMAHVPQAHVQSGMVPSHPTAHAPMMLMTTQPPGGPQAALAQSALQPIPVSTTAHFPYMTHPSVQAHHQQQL

Compound in one assay: CCn1c(C(=O)N(C2CC2)C2CC2)cc2c3c(ncn3C)c(Nc3cc(C)n(C)n3)nc21
The experiment in a line: log2 fold change, soluble protein after heating vs DMSO (PISA); higher = thermal stabilisation; K562 lysate, 10 uM; active = over 0.2 and 3.5 SD of the protein, either way, in both replicates (recomputed). Summed up: (§1)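 Log-two fold change in thermal stability relative to solvent controls is reported from duplicates. For each sample, crude K562 extract from dounce-homogenised pellets in PBS pH 7.4 with 1 mM MgCl2, at 1 mg/mL protein, was treated with 10 μM compound for 30 min. Aliquots heated for 3 min across 48°C-58°C were pooled, brought to 0.5% NP-40 at 4°C and cleared at 21,000xg for 90 min. The supernatant was quantified by TMTpro 16plex LC-MS/MS with channel sums equalised.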
In the case of C15orf41 (UniProt Q9Y2V0), the log2 fold change was -0.049.
CDC123 (UniProt O75794): the log2 fold change was 0.032.
For BMS1 (UniProt Q14692), the log2 fold change is 0.012.
As to CCNA2 (UniProt P20248), the log2 fold change was -0.03.
For ATE1 isoform 2 (UniProt O95260), the log2 fold change is 0.014.
BPHL (UniProt Q86WA6): the log2 fold change was 0.069.
On to ATR (UniProt Q13535), for which the log2 fold change is 0.018.
Regarding BORCS5 (UniProt Q969J3), the log2 fold change is -0.01.
Turning to CCNYL1 (UniProt Q8N7R7), the log2 fold change was 0.012.
Regarding CBFA2T3 (UniProt O75081), the log2 fold change was -0.007.
Take ATG7 (UniProt O95352): the log2 fold change is 0.021.
Regarding CAMKK2 (UniProt Q96RR4), the log2 fold change is 0.057.
As for C19orf54 (UniProt Q5BKX5), the log2 fold change is -0.06.
For the target ATXN2 (UniProt Q99700), the log2 fold change is 0.022.
For the target CASP3 (UniProt P42574), the log2 fold change is -0.011.
On to CAMKK1 isoform 2 (UniProt Q8N5S9), for which the log2 fold change was 0.115.

Compound in a further assay: CCn1cc(-c2ccnc3[nH]c(-c4cccc(CN(C)C)c4)cc23)c(-c2ccc(NC(=O)N(C)C)cc2)n1
Described as above. Summed up:
as §1
Consider CARD9 (UniProt Q9H257), for which the log2 fold change is -0.036.
With ATG13 isoform 2 (UniProt O75143), the log2 fold change is -0.281 (active).
On the same count and under the same terms, in the case of CCDC25 (UniProt Q86WR0) it was 0.581 (active); in that of CCPG1 isoform 5 (UniProt Q9ULG6), -0.081.
BRAF (UniProt P15056): the log2 fold change was -0.11.
With CALB2 (UniProt P22676), the log2 fold change is -0.065.
In the case of CES2 isoform 4 (UniProt O00748), the log2 fold change was 0.002.
With CCDC47 (UniProt Q96A33), the log2 fold change is -0.02.
With CCNB2 (UniProt O95067), the log2 fold change is -0.085.
Regarding ATP2B4 (UniProt P23634), the log2 fold change is -0.185.
On the same count and under the same terms, the value for CDKN1C (UniProt P49918) was 0.073.
Turning to ATAD3B (UniProt Q5T9A4), the log2 fold change was 0.383 (active).
Regarding CEP76 (UniProt Q8TAP6), the log2 fold change was -0.04.
Consider CDK13 (UniProt Q14004), for which the log2 fold change was -0.09.
For C2CD5 isoform 3 (UniProt Q86YS7), the log2 fold change was -0.309 (active).
On to CDAN1 (UniProt Q8IWY9), for which the log2 fold change is -0.03.
With ATRIP (UniProt Q8WXE1), the log2 fold change was 0.031.
As to CAMK2G isoform 8 (UniProt Q13555), the log2 fold change is -0.001.
The same measure, in the same setting: the value for CDC16 (UniProt Q13042) was 0.046; that for CDC7 (UniProt O00311) was -0.01.
As to BNIP1 (UniProt Q12981), the log2 fold change was 0.287 (active).
In the case of CAD (UniProt P27708), the log2 fold change is -0.085.
On to CFDP1 (UniProt Q9UEE9), for which the log2 fold change is -0.311 (active).
The same measure, in the same setting: the value for C15orf41 (UniProt Q9Y2V0) was -0.143; that for CDC123 (UniProt O75794) was 0.018; that for BMS1 (UniProt Q14692) was -0.054.
As to CCNA2 (UniProt P20248), the log2 fold change was -0.183.
Turning to ATE1 isoform 2 (UniProt O95260), the log2 fold change is 0.032.
For BPHL (UniProt Q86WA6), the log2 fold change is 0.063.
Turning to ATR (UniProt Q13535), the log2 fold change is -0.307.
Take BORCS5 (UniProt Q969J3): the log2 fold change was 0.075.
CCNYL1 (UniProt Q8N7R7): the log2 fold change was -0.188.
On the same count and under the same terms, the value for CBFA2T3 (UniProt O75081) was -0.023; that for ATG7 (UniProt O95352) was -0.058.
For CAMKK2 (UniProt Q96RR4), the log2 fold change was 0.003.
Consider C19orf54 (UniProt Q5BKX5), for which the log2 fold change is 0.013.
Consider ATXN2 (UniProt Q99700), for which the log2 fold change was 0.005.
Take CASP3 (UniProt P42574): the log2 fold change was 0.279 (active).
As to CAMKK1 isoform 2 (UniProt Q8N5S9), the log2 fold change is -0.204.

Compound in another assay: CN1CCC(CNc2ccc3ncc(-c4cccc(OC(F)(F)F)c4)n3n2)CC1
Described as above. In outline:
as §1
Turning to CARD9 (UniProt Q9H257), the log2 fold change was 0.013.
As for ATG13 isoform 2 (UniProt O75143), the log2 fold change is 0.077.
Consider CCDC25 (UniProt Q86WR0), for which the log2 fold change is -0.079.
For the target CCPG1 isoform 5 (UniProt Q9ULG6), the log2 fold change was 0.04.
BRAF (UniProt P15056): the log2 fold change is 0.037.
As to CALB2 (UniProt P22676), the log2 fold change is 0.066.
Still for that read-out and setting: the value for CES2 isoform 4 (UniProt O00748) was 0.034; that for CCDC47 (UniProt Q96A33) was -0.09.
On to CCNB2 (UniProt O95067), for which the log2 fold change was 0.011.
Same read-out and setting: the value for ATP2B4 (UniProt P23634) was 0.145.
On the same count and under the same terms, the value for CDKN1C (UniProt P49918) was 0.03; that for ATAD3B (UniProt Q5T9A4) was -0.205.
The same measure, in the same setting: the value for CEP76 (UniProt Q8TAP6) was 0.053.
In the case of CDK13 (UniProt Q14004), the log2 fold change was 0.04.
In the case of C2CD5 isoform 3 (UniProt Q86YS7), the log2 fold change is 0.162.
With CDAN1 (UniProt Q8IWY9), the log2 fold change is -0.012.
Take ATRIP (UniProt Q8WXE1): the log2 fold change is -0.001.
Consider CAMK2G isoform 8 (UniProt Q13555), for which the log2 fold change is 0.022.
As for CDC16 (UniProt Q13042), the log2 fold change is -0.041.
Turning to CDC7 (UniProt O00311), the log2 fold change is -0.073.
On to BNIP1 (UniProt Q12981), for which the log2 fold change was -0.204.
With CAD (UniProt P27708), the log2 fold change is 0.003.
The same measure, in the same setting: in the case of CFDP1 (UniProt Q9UEE9) it was 0.105; in that of C15orf41 (UniProt Q9Y2V0), 0.037.
On to CDC123 (UniProt O75794), for which the log2 fold change was -0.021.
Still for that read-out and setting: the value for BMS1 (UniProt Q14692) was 0.006; that for CCNA2 (UniProt P20248) was 0.169.
Regarding ATE1 isoform 2 (UniProt O95260), the log2 fold change is 0.126.
Turning to BPHL (UniProt Q86WA6), the log2 fold change was 0.
For the target ATR (UniProt Q13535), the log2 fold change was 0.337.
Turning to BORCS5 (UniProt Q969J3), the log2 fold change was -0.055.
Turning to CCNYL1 (UniProt Q8N7R7), the log2 fold change is 0.269.
CBFA2T3 (UniProt O75081): the log2 fold change is -0.018.
Consider ATG7 (UniProt O95352), for which the log2 fold change is 0.091.
The same measure, in the same setting: in the case of CAMKK2 (UniProt Q96RR4) it was 0.002; in that of C19orf54 (UniProt Q5BKX5), 0.003.
As for ATXN2 (UniProt Q99700), the log2 fold change was -0.03.
On to CASP3 (UniProt P42574), for which the log2 fold change is -0.049.
Same read-out and setting: in the case of CAMKK1 isoform 2 (UniProt Q8N5S9) it was 0.041.
